In the library only some 7.5% were active in any assay of this set; here they are far more common.
Luc counter: Counterscreen for Luciferase (Kinase-Glo TM) Inhibition. Kinase-Glo luciferase, ATP luminescence, 8 min. Potency, µM (doses to about 38.3 µM), for inactives: top-dose activity change, negative = inhibition, most hits filed as inhibitors. actives 0.28% (n = 200,000). AID 1379, 2008; note: % is set by controls: 0 for no effect and ±100 for the full control effect; nearly all actives have a fitted effect of over 60% in size
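Inhibition of Kinase-Glo luciferase light generation was assessed at 10 uM ATP in pH 7.2 imidazole buffer, with luminescence measured after eight minutes at ambient temperature.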
NPC1 prom act: qHTS Assay for NPC1 Promoter Activators; actives 2.4% (n = 320,000); Huh7 NPC1 promoter luciferase reporter, 24 h; Potency, µM (series often up to 9.22 µM), for inactives: top-dose activation, actives largely listed as activators; note: % of control where 0% means no effect; nearly all actives have a fitted effect of over 60% in size
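Huh7 cells stably carrying NPC1 promoter–luciferase, plated in Opti-MEM with 10% FBS for 2 h, were exposed to compound in DMSO for 24 h at 37 °C; luciferase reagent was added for 10 min and luminescence read.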
SMN2 splice enh: qHTS Assay for Enhancers of SMN2 Splice Variant Expression; HEK293 SMN2-luciferase splicing reporter, luminescence, 30-36 h; Potency, µM (top dose mostly 46.1 µM), without a hit: top-dose activity change, positive = activation, actives largely listed as activators; actives 2.8% (n = 210,000); note: % of control where 0% means no effect; nearly all actives have a fitted effect of over 55% in size
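HEK293 cells carry an SMN2 […]–luciferase reporter in which exon 7 inclusion puts luciferase in frame. Cells were plated 10-12 h before compound addition, then incubated 30-36 h at 37C. ONE-Glo luminescence was read; sodium butyrate at 4.5 mM final served as control.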
ELG1 genotox: qHTS screen for small molecules that induce genotoxicity in human embryonic kidney (HEK293T) cells expressing luciferase-tagged ELG1; HEK293T ELG1-luciferase reporter, luminescence, 16 h; actives 1.3% (n = 330,000); Potency, µM (top dose mostly 46 µM), for inactives: at the top dose activity change, positive = activation, hits mostly activators; note: % of control where 0% means no effect; nearly all actives have a fitted effect of over 60% in size
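Genotoxic stress is detected as increased luminescence from luciferase-tagged ELG1 in HEK293T cells, measured with ONE-Glo after a 16 hr treatment at 37 °C.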
Rab9 prom act: qHTS Assay for Rab9 Promoter Activators; AID 485297, 2010; Potency, µM (highest dose often 9.22 µM), for the others: at the top dose activation, negative = inhibition, usual class: activators; actives 2.8% (n = 320,000); Huh7 Rab9 promoter-luciferase reporter, luminescence, 24 h; note: % of control where 0% means no effect; nearly all actives have a fitted effect of over 60% in size
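Quantitative HTS format; Huh7 Rab9-luciferase reporter cells (1500/well) receive compound 2 h post-plating, incubate 24 h at 37 °C, then get luciferase reagent for 10 min before luminescence reading.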
FLuc counter: qHTS profiling assay for firefly luciferase inhibitor/activator using purifed enzyme and Km concentrations of substrates (counterscreen for miR-21 project) | Luciferin 4-monooxygenase (Photinus pyralis), P08659 | purified FLuc, Km substrates, luminescence inhibition | Potency, µM (doses to about 57.5 µM), for the others: top-dose activity change, negative = inhibition, usual class: inhibitors | actives 6.9% (n = 360,000);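 note: plate controls were vehicle for no effect and reference inhibitor for full effect; nearly all actives have a fitted effect of over 55% in size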
Target sequence (P08659 whole entry, looked up): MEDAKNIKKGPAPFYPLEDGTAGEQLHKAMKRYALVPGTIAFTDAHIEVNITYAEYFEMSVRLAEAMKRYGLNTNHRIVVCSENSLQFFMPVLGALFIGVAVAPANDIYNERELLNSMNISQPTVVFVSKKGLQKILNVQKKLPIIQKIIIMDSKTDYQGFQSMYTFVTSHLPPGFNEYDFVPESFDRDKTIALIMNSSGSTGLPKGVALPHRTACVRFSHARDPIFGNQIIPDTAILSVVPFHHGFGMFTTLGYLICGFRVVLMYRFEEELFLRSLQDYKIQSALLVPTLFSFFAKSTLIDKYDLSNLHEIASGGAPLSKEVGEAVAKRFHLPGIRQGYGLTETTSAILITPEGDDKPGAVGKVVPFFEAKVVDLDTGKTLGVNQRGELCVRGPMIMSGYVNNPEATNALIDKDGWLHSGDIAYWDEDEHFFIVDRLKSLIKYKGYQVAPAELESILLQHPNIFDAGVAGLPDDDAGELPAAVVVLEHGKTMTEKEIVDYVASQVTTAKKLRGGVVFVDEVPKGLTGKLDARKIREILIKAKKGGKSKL
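Biochemical qHTS of compounds, final roughly 60 µM downward over six points, against 10 nM purified firefly luciferase using Km concentrations of substrates (10 uM D-luciferin, 10 uM ATP) in Tris acetate pH 7.5 buffer; luminescence output.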
* hit, by the source's call; ? = inconclusive; . = no result given; [ ] = another dose, or the depositor's remark. Calls come from the whole dose curve; as a rule, active = well fitted curve in the direction sought with a large enough effect; inconclusive = small, poorly fitted or top-dose-only effect, or another doubt; inactive = no such curve, though single readings can be large; an effect the other way counts as inactive or inconclusive. Potency is the fitted concentration of half-maximal effect.

SMILES	Luc counter	NPC1 prom act	SMN2 splice enh	ELG1 genotox	Rab9 prom act	FLuc counter
CCn1c(C)nnc1SCC(=O)Nc1ccc(N2CCOCC2)cc1	.	2.4%	.	1.0%	4.2%	?
COc1ccc(-c2nnc(SCC(=O)N3CCOCC3)o2)cc1	4.4%	?	14.1µM*	20.6µM*	4.47µM*	21.3µM*
C/C(=N\NC(=O)c1ccc(Cl)c(Cl)c1)c1ccc(Br)s1	-0.4%	-9.2%	-46.1%	-0.2%	-8.1%	0.0%
O=C(N/N=C/c1ccccc1OCc1ccccc1)c1cccnc1	-1.8%	-0.7%	14.2%	-1.6%	-0.1%	10.7µM*
O=C(O)c1cccc(NC(=S)N/N=C/c2ccccn2)c1	-4.5%	0.282µM*	0.891µM*	?	0.316µM*	0.379µM*
O=C(O)c1ccccc1NS(=O)(=O)c1ccc(NNC(=S)Nc2ccc(OC(F)F)cc2)c([N+](=O)[O-])c1	?	-3.5%	-24.3%	0.0%	-3.4%	19µM*
Cc1ccc(C(=O)NCC(c2ccc3c(c2)OCO3)N2CCOCC2)cc1 (stereo not given)	.	.	.	.	.	-0.5%
CC(=O)c1c(N2CCN(c3ccccn3)CC2)nc(=S)n(-c2ccccc2)c1C	0.3%	2.3%	-0.6%	-0.6%	-9.0%	-0.6%
N=c1oc2cc(O)ccc2cc1C(=O)Nc1ccc(Br)cc1	.	1.78µM*	.	17.0%	1.41µM*	2.69µM*
Fc1ccc(-c2csc(Nc3ccccn3)n2)cc1	.	3.55µM*	.	2.06µM*	3.16µM*	1.51µM*
CCCCCCn1c(/C=C/c2ccccc2)nc2ccccc21	.	.	-81.8%	.	.	3.01µM*
O=C1CCN(CCc2ccccc2)CCN1[C@H](CSc1ccccc1)c1ccccc1	.	11.8%	.	1.2%	8.5%	?
CS(=O)(=O)c1ccc(-c2cn3cc(C(=O)O)ccc3n2)cc1	-25.7%	1.0%	-21.0%	-7.5%	-1.9%	2.69µM*
CC(=O)Nc1ccc(SCC(=O)c2cc(C)n(-c3ccccc3)c2C)cc1	2.3%	?	-19.9%	?	3.55µM*	5.36µM*
Cc1nc2c(sc3nc4c(cc32)COC(C)(C)C4)c(=O)n1Cc1ccccc1	-1.6%	25.6%	-35.6%	?	?	23.9µM*
Cc1ccc(C)c(-n2c(SCC(=O)NC(C(=O)O)C(C)C)nnc2-c2cccc(Cl)c2)c1 (stereo not given)	-0.2%	0.3%	13.8%	-0.6%	-5.5%	-4.5%
CC1CCN(c2ccc(-c3cccs3)nn2)CC1	.	?	.	0.231µM*	1.41µM*	0.0757µM*
Cc1ccccc1NC(=O)Cn1nc(-c2ccccc2)nc(Cc2ccccc2)c1=O	.	.	.	.	.	-2.2%
COc1ccc(NC(=O)c2ccccc2NS(=O)(=O)c2ccc(C)cc2)c([N+](=O)[O-])c1	2.0%	-4.7%	-56.0%	-2.4%	3.3%	-8.8%
CC(=O)NS(=O)(=O)c1ccc(NC(=O)c2cc(-c3ccc(C)cc3)nc3ccccc23)cc1	3.1%	0.4%	18.2%	9.7%	15.9%	8.49µM*
CCN(CC(=O)NCc1ccc(Cl)cc1)C(=O)/C=C/c1ccc(Cl)c([N+](=O)[O-])c1	.	12.9%	.	-6.3%	1.6%	9.53µM*
CC(C)Cn1c(CN2CCN(c3cccc(Cl)c3)CC2)nc2c1c(=O)[nH]c(=O)n2C	.	.	.	.	.	-1.3%
COc1ccc(NC(=O)c2cc([N+](=O)[O-])ccc2N2CCCC2)cc1S(N)(=O)=O	.	-2.0%	.	2.6%	3.5%	-0.5%
CCC(CC)C(=O)Nc1cc(-c2nc3cccnc3s2)ccc1C	.	.	.	.	.	12µM*
Oc1ccc(N=Cc2ccc(OCc3ccccc3)cc2)cc1	-5.7%	-3.5%	.	?	-3.2%	13.5µM*
SMILES	Luc counter	NPC1 prom act	SMN2 splice enh	ELG1 genotox	Rab9 prom act	FLuc counter
CCOC(=O)C(=CNc1ccc2c(c1)c1ccccc1n2CC)C(=O)OCC	.	-2.1%	.	-13.1%	-8.3%	-1.5%
Cc1ccc(-c2csc(NC(=O)CSC3=NCCS3)n2)cc1	-3.4%	11.9%	19.0%	?	18.3%	13.5µM*
O=C(O)Cc1cn(-c2ccccc2)nc1-c1ccccc1	4.5%	2.3%	-0.3%	0.0%	-5.7%	-22.9%
COc1ccccc1C(=O)NNC(=O)c1ccncc1	1.1%	10.4%	-9.8%	7.4%	12.9%	-16.4%
O=S(=O)(NCCc1csc2nc(-c3ccc(Cl)cc3)nn12)c1ccc(Oc2ccccc2)cc1	.	.	.	.	.	-2.7%
NC(=O)/C=C\c1cn(-c2ccccc2)nc1-c1ccc2c(c1)OCCO2	1.9%	-1.9%	-7.7%	-2.6%	-5.2%	-15.6%
CCCC[n+]1ccc(-c2nc3ccc([N+](=O)[O-])cc3[nH]2)cc1	-4.7%	22.2%	11.2µM*	8.7%	?	?
COc1ccc(OC)c(Nc2ncnc3c2cnn3-c2cccc(C)c2)c1	-1.3%	-25.7%	?	0.1%	-10.2%	-17.9%
Cc1cccc(-n2ncc3c(NNC(=O)c4ccco4)ncnc32)c1	.	1.8%	.	5.8%	11.3%	?
CC(=O)c1ccc(S(=O)(=O)Nc2cccc(-c3ccc(N4CCOCC4)nn3)c2)cc1	.	?	.	1.8%	?	2.69µM*
O=C(/C=C/c1ccc([N+](=O)[O-])cc1)NC1CC2CCC1C2 (stereo not given)	-1.6%	-0.6%	15.1%	9.5%	13.2%	?
COCCCn1c(SCC(=O)OC2CCCCC2)nnc1-c1ccco1	-2.9%	1.4%	-2.4%	-1.7%	3.3%	12µM*
O=C(Nc1ccccc1)N1CC=C(c2ccc(F)cc2)CC1	-8.2%	4.47µM*	11.2µM*	?	1µM*	23.9µM*
Fc1ccc(-c2cn3ccccc3n2)cc1	.	0.708µM*	.	?	0.562µM*	2.69µM*
O=C(NCCSCc1ccccc1Cl)C1CCN(S(=O)(=O)Cc2ccccc2)CC1	.	.	.	.	.	-6.0%
Cc1nc(-c2ccc3c(c2)OCO3)cs1	-3.5%	17.2%	?	5.7%	13.6%	15.1µM*
COc1ccc2oc(=O)c(C(=O)N3CCN(c4ccccc4C)CC3)cc2c1	-3.1%	17.7%	14.1µM*	9.2µM*	27.2%	13.5µM*
CC(=O)Nc1ccc2c(c1)OCCOCCOc1cc(NC(C)=O)ccc1OCCOCCOCCO2	-2.1%	7.4%	4.3%	0.3%	1.3%	0.2%
c1cnc2c(OCc3cn4cccnc4n3)cccc2c1	-6.7%	18.0%	8.8%	?	22.9%	?
Nc1ccc(C(=O)N/N=C/c2cccc(Oc3ccccc3)c2)cc1	.	-0.5%	.	4.9%	9.3%	12µM*
COc1ccc(NC(=O)CSc2ccc3nc(-c4ccccc4)cn3n2)cc1OC	.	.	.	.	.	-18.3%
COc1ccc(/C=C2\SC(=O)N(CCNC(=O)C3CC4C=CC3C4)C2=O)cc1 (stereo not given)	0.3%	2.82µM*	25.1µM*	?	0.708µM*	6.75µM*
CCc1ccc(NC(=O)CN2C(=O)C(c3ccc(F)cc3)=NC2(C)C)cc1	.	.	5.7%	.	.	-13.0%
CN(c1nnc(NC(=O)Nc2ccc(Br)cc2)s1)C1CCCCC1	.	.	.	.	.	6.4%
